Assay outcomes (PubChem)
TDP1 cell CPT: growth inhibition of DT40 Tdp1-/-;hTDP1 cells with camptothecin (screen for TDP1 inhibitors); 12% of 420,000 active; AID 686979; Potency, µM (highest dose often 46.2 µM), for the others: at the top dose activity change, negative = growth inhibition, most hits filed as inhibitors; chicken DT40 Tdp1-/-;hTDP1 cells + 20 nM CPT, ATP luminescence, 48 h; also: potency is read from the fitted curve at half-maximal effect; % is scaled to controls: 0 for no effect and ±100 for the full control effect; nearly all actives have a fitted effect of over 55% in size
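Cell growth measured by CellTiter-Glo luminescence after a minimum 48 h, 37 C compound exposure with 20 nM CPT in Tdp1-knockout DT40 cells stably expressing hTDP1, seeded 400/well; qHTS titration format.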
IL1B secr inh: inflammasome signaling inhibition, IL-1 beta readout; AID 743279; THP-1 LPS/ATP IL-1B secretion, AlphaLISA, 16 h; stronger effect = lower value; activity change, % at 57.5 µM; 4.7% of 360,000 active; in the data active = activity change below about -50%; inconclusive = mostly about -30% to -49%; also: % is scaled to controls: 0 for no effect and ±100 for the full control effect
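Secreted IL-1B measured by AlphaLISA bead assay after 16 h compound exposure of THP-1 cells; compounds (final up to 57.5 uM) added 1 h before LPS (250 ng/mL) and ATP (1.25 mM) stimulation; lower signal means less secretion.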
ClpP mod: qHTS Assay for Activators of ClpP. ATP-dependent Clp protease proteolytic subunit (Bacillus subtilis (strain 168)), P80244. purified B. subtilis ClpP, FRET peptide cleavage, 20 min. Potency, µM (titrated, usually from 57.5 µM), without a hit: top-dose activity change, negative = active. 1.9% of 340,000 active. AID 651965, 2013; active = well fitted falling curve with a large enough effect; inconclusive = small, poorly fitted or top-dose-only effect; inactive = no such curve, though single readings can be large or run the other way; also: potency is read from the fitted curve at half-maximal effect; the source files actives as falling curves though it sought activators and does not explain the sign; nearly all actives have a fitted effect of over 65% in size
Target sequence (P80244 whole entry, looked up): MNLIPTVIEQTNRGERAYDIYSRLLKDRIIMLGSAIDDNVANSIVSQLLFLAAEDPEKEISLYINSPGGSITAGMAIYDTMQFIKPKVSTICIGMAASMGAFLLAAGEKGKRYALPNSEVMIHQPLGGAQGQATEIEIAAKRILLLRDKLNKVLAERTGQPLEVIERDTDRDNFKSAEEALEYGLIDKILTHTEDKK
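Purified B. subtilis ClpP, 10 microg/mL final in Tris/HCl pH8 with KCl, BSA, glycerol and Tween-20, cleaved an Abz/nitrotyrosine-quenched decapeptide. Fluorescence (ex 320, em 430) was read at 0 and 20 min at room temperature. Delta was normalized to 5.8 microM ADEP and DMSO/no-enzyme controls.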
D3 antag: D3 dopamine receptor (human) antagonism; D3R cells, DiscoveRx beta-arrestin luminescence, antagonist mode; stronger effect = lower value; P35462; 2.5% of 360,000 active; max response, negative = inhibition, %; in the data active = max response below about -50%; inconclusive = no clear call, values can overlap the other calls; also: % is scaled to controls: 0 for no effect and ±100 for the full control effect
Target sequence (P35462 whole entry, looked up): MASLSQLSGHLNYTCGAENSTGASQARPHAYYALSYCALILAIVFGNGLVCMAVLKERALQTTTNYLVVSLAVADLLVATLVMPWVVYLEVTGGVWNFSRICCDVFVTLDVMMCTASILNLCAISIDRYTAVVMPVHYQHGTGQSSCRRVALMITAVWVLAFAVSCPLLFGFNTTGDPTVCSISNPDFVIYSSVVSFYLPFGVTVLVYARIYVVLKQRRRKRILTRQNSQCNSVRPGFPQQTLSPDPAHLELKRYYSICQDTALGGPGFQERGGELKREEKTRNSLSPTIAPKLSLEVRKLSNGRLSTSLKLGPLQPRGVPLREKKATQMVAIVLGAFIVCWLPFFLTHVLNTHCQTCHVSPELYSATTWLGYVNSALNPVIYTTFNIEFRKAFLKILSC
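Cells expressing the human receptor were seeded at 1500 cells/well, incubated overnight at 37 degrees C in 5% CO2, then exposed to library compounds with dopamine controls for 90 minutes at 37 degrees C before luminescent detection.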
D3 ag: agonists of human D3 dopamine receptor; 0.58% of 410,000 active; P35462; AID 652048; max activation, %; D3R DiscoveRx beta-arrestin cells, luminescence, 90 min; in the data active = max activation above about 30%; also: 0% is about no effect
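Agonist-mode cell screen: cells plated at 1500/well and incubated overnight at 37 °C, then exposed to library compounds for 90 min at 37 °C. Detection reagent was added for 30–60 min at room temperature, and luminescence was read.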
DT40 TDP1 no CPT: qHTS for Inhibitors of human tyrosyl-DNA phosphodiesterase 1 (TDP1): qHTS in cells in absence of CPT. Potency, µM (doses to about 46.2 µM), without a hit: at the highest dose activity change, negative = growth inhibition, hits mostly inhibitors. DT40 Tdp1-/- hTDP1 cells, no CPT, ATP luminescence, 48 h. 15% of 420,000 active; also: potency is read from the fitted curve at half-maximal effect; % is scaled to controls: 0 for no effect and ±100 for the full control effect; nearly all actives have a fitted effect of over 55% in size
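DT40 Tdp1-/-;hTDP1 cells, no CPT (DMSO vehicle only), 400 cells/well; compounds pin-transferred; ≥48 hr, 37 °C; CellTiter-Glo 30 min RT dark, luminescence read.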
* marks the source's active call; other numbers are inactive results; u = inconclusive; x = not tested or not shown; [ ] = remark or other dose. This is a sample that favours compounds with a hit; in the whole collection about 21% have one here. Unless noted, calls follow the shape of the dose curve; as a rule, active = well fitted inhibition curve with a large enough effect; inconclusive = small, poorly fitted or top-dose-only effect; inactive = flat fitted curve, though single readings scatter.

SMILES	TDP1 cell CPT	IL1B secr inh	ClpP mod	D3 antag	D3 ag	DT40 TDP1 no CPT
COc1ccc(-c2cc(C3CCN(Cc4ccc([N+](=O)[O-])cc4)CC3)[nH]n2)cc1	-25%	-84*	x	-14	-14	u
Cc1ccc(C(O)c2ncc(-c3cccc(C(F)(F)F)c3)[nH]2)cc1 (configuration not stated)	u	-12	-2%	-17	-12	18µM*
Cc1ccc(-c2nc(CS(=O)(=O)CC(=O)Nc3ccc(Br)cc3F)c(C)o2)cc1	u	x	-1%	x	-7	u
CCC1=C(OC(=O)N(CC)CC)N2C(=O)OC(=NCC3CC3)[C@]2(Cc2ccccc2)[C@H]2C1=CC[C@H]1C(=O)N(CC)C(=O)[C@H]12	16µM*	u	-4%	-27	-21	21µM*
Cc1ccc(C)c(S(=O)(=O)N2CCN(C(=O)c3ccccc3Cc3ccccc3)CC2)c1	11%	-59*	x	5	6	u
Cc1ccc(C)c(S(=O)(=O)Nc2ccc(C(=O)N3CCC3)cc2)c1	-29%	13	-2%	5	5	u
COc1ccccc1C(=O)C1CCCN(Cc2ccc3c(c2)OCCO3)C1 (configuration not stated)	u	-13	x	-50*	-38	u
CCCCCCCCCCCC[n+]1ccc2ccccc2c1	0.53µM*	x	x	x	-5	0.34µM*
COc1ccc(N2CCN(C(=O)CN3CCN(C(c4ccccc4)c4ccccc4)CC3)CC2)cc1	u	-15	-1%	u	-13	23µM*
Cc1nn(C)c2c1c(-c1ccccc1)cc(=O)n2C(C)C(=O)NCc1ccc(F)cc1 (configuration not stated)	u	x	4%	x	-11	u
CN1C2CCC1CC(NS(=O)(=O)c1cccc(C(F)(F)F)c1)C2 (configuration not stated)	-8%	-76*	2%	2	0	6%
CC1(C)Cc2ccccc2C(/C(C#N)=N/O)=N1	15µM*	-18	0%	6	1	23µM*
Cc1ccc(Cl)cc1N1CCN(C(=O)c2ccc(C)c(-n3c(C)nc4cccnc43)c2)CC1	7.3µM*	x	-8%	x	-7	5.2µM*
Cc1cc(C)cc(NC(=O)C2CCCN(S(=O)(=O)c3c(C)noc3C)C2)c1 (configuration not stated)	u	21	-1%	12	2	u
CCCCCCCCCCn1c2c(c(=N)c3c1CCC3)CCC2	0.26µM*	-96*	-1%	-27	-6	0.029µM*
Cc1ccnc(NC(=O)c2ccc3c(c2)C(=O)N(CCC(C)C)C3=O)c1	-24%	-7	1%	-3	1	-13%
CN(CC(=O)Nc1ccc2c(c1)OCO2)S(=O)(=O)c1cccs1	-2%	-19	x	5	-5	-2%
COc1ccccc1N1CCN(C(=O)Cn2ncc3ccsc3c2=O)CC1	x	x	0%	x	-14	x
CCCc1nc(SCC(=O)NNC(=O)C2CCCCC2)c2ccccc2n1	-1%	-5	1%	5	1	-11%
CNC[C@H](CC1CCCCC1)NC[C@H](Cc1ccccc1)NCCC12CC3CC(CC(C3)C1)C2	7.3µM*	-100*	-1%	0	-41	13µM*
C=CCC1(CC=C)CCCN1C(=O)C1CCC(=O)N(CCc2ccc(OC)cc2)C1 (configuration not stated)	12µM*	-4	-2%	-1	-2	10µM*
Cc1ccc(-n2cc(C(=O)Oc3cccc(C)c3)c3ccccc3c2=O)cc1	-4%	x	1%	x	-13	-1%
COc1ccc2nc(N3C(=O)CC(C(C)c4ccccc4)C3=O)sc2c1 (configuration not stated)	3%	0	28µM*	-6	-5	-10%
CCOC(=O)c1ccccc1NC(=O)c1cc2c(s1)-c1ccccc1SC2	u	x	1%	x	-13	u
COc1cc2c(NC3CCN(C(C)C)CC3)nc(N3CCCN(C)CC3)nc2cc1OCCOCCN1CCCC1	10µM*	x	4%	x	x	14µM*
SMILES	TDP1 cell CPT	IL1B secr inh	ClpP mod	D3 antag	D3 ag	DT40 TDP1 no CPT
CCOC(=O)/C=C1/SCC(=O)N1CC(=O)NC12CC3CC(CC(C3)C1)C2	u	18	x	7	-26	21µM*
COc1ccc(N2C(=O)CSC23C(=O)N(Cc2ccc(C)cc2)c2ccccc23)cc1Cl (configuration not stated)	x	x	-1%	x	-4	x
CCn1c(CNc2ccc(Cl)cc2)nnc1SCc1ccc(Cl)cc1	u	-2	-2%	-18	-4	18µM*
COCC(=O)N1CCCC(C(=O)c2ccc3c4c(cccc24)CC3)C1 (configuration not stated)	u	-4	4%	14	-7	u
c1ccc2c(c1)oc1c(N3CCN(Cc4ccc5c(c4)OCO5)CC3)ncnc12	23µM*	-27	-6%	u	-4	23µM*
Cc1ccc(NC(=O)C2CCCO2)c(Br)c1 (configuration not stated)	-5%	3	-1%	-9	-7	-10%
O=[N+]([O-])c1ccc(N2CCN(C(=S)Nc3ccc(F)cc3)CC2)cc1	5.2µM*	-4	x	-12	-2	5.8µM*
CCOc1ccc(-c2ccc(SC)nn2)cc1	-30%	u	x	-6	-9	8.2µM*
Cc1ccc(C)c(N2CCN(C(=O)CN3C(=S)NC(C)(C)CC3C)CC2)c1 (configuration not stated)	23µM*	-3	0%	-17	0	23µM*
O=C(O)c1ccc2c(c1)C(=O)N(c1nccs1)C2=O	0%	14	x	-23	-3	0%
Cc1ccccc1NC(=O)Cn1c(C)nc2ccc(N)cc2c1=O	-20%	5	28µM*	20	7	-2%
CC(C)(C)S(=O)N1Cc2cc(C(=O)NCc3ccc4c(c3)OCO4)nc(-c3cccc(-c4ccccc4)c3)c2[C@@H]1CCO (some centres not stated)	23µM*	-28	-6%	12	4	u
Cc1ccc(C(CC(=O)NCC2(c3ccccc3)CCCC2)c2ccccc2)c(O)c1 (configuration not stated)	23µM*	x	-8%	x	4	16µM*
Cn1ncc([N+](=O)[O-])c1C(=O)Nc1ccc(Cl)cc1	-10%	u	-4%	-8	-6	17%
COc1ccc(C(=O)NCCCC2CCCC2)cc1OC1CCN(C(C)C)CC1	16µM*	-22	2%	-17	-7	16µM*
CC(=O)c1ccc(-c2cccc(-c3cc(=O)oc4ccc(C(C)(C)C)cc34)c2)cc1	u	-30	-7%	37	39*	u
